About 3,300 (8.5%) of roughly 39,000 compounds were called active. Only a selection was taken, and actives are over-represented in it overall.

The experiment deals with HepG2. As to the kind of experiment: cytotoxicity call (relative viability < 0.9). The note with it: 10 µM.
As to `CC(=O)Nc1ncc([N+](=O)[O-])s1`, the cytotoxicity call is “inactive”.
As for `COc1ccccc1C#Cc1cnc2c(c1)C(=O)N([C@H](C)CO)C[C@@H](C)[C@@H](CN(C)S(=O)(=O)c1cn(C)cn1)O2`, the entry is “inactive”.
As for `Cc1cc(-c2cc(OC(=O)c3ccccc3)ccc2Cl)cc2nnc(Nc3ccc(OCCN4CCCC4)cc3)nc12`, the entry is “inactive”.
On to `CC(C)NC(=O)N(C)C[C@H]1Oc2c(NC(=O)Nc3ccc4c(c3)OCO4)cccc2C(=O)N([C@H](C)CO)C[C@H]1C`, for which the cytotoxicity call is “inactive”.
With `COc1ccc(S(=O)(=O)Nc2ccc3c(c2)C(=O)N([C@@H](C)CO)C[C@@H](C)[C@H](CN(C)C(=O)C2CCCCC2)OCCCC[C@@H](C)O3)cc1` the entry was “inactive”; with `C[C@H]1CN([C@@H](C)CO)C(=O)c2cc(NC(=O)Cc3ccccc3)ccc2O[C@@H]1CN(C)Cc1ccc(Cl)c(Cl)c1`, “inactive”.
As for `C[C@@H]1CN([C@@H](C)CO)C(=O)c2cc(NC(=O)c3ccccc3)ccc2O[C@@H](C)CCCCO[C@@H]1CN(C)S(=O)(=O)c1ccc(Cl)cc1`, the entry is “inactive”; as for `COc1ccc(S(=O)(=O)N(C)C[C@H]2Oc3c(NS(C)(=O)=O)cccc3C(=O)N([C@@H](C)CO)C[C@H]2C)cc1`, “inactive”.
For `C[C@H]1CN([C@@H](C)CO)C(=O)c2cc(C#Cc3ccccc3F)cnc2O[C@@H]1CN(C)C(=O)Cc1cccnc1`, the cytotoxicity call was “inactive”.
Regarding `CC(C)NC(=O)Nc1ccc2c(c1)C(=O)N([C@H](C)CO)C[C@H](C)[C@H](CN(C)Cc1ccc(C(=O)Nc3ccccc3N)cc1)OCCCC[C@@H](C)O2`, the cytotoxicity call is “inactive”.
Turning to `C[C@H](CO)N1C[C@H](C)[C@H](CN(C)C(=O)Cc2ccccc2)OCCCC[C@H](C)Oc2ccc(NC(=O)CCC(F)(F)F)cc2C1=O`, the cytotoxicity call is “inactive”.
Regarding `C=CCOC(=O)[C@@H]1[C@H]2C(=O)O[C@H](c3ccccc3)[C@H](c3ccccc3)N2[C@H](c2ccc(OCCOC(=O)[C@H]3C[C@H]4C(=O)N[C@@H](CC(C)C)C(=O)N4[C@H]3c3cccc(OCCO)c3)cc2)[C@@]12C(=O)Nc1ccccc12`, the cytotoxicity call was “inactive”.
With `COc1ccc(CN(C)C[C@H]2OCCCC[C@H](C)Oc3ccc(NC(=O)NC4CCCCC4)cc3C(=O)N([C@@H](C)CO)C[C@@H]2C)cc1` the entry was “inactive”.
As for `CN1CCN(C(=O)C[C@H]2CC[C@@H]3[C@@H](COc4ccc(NC(=O)c5ccc(F)c(F)c5)cc4C(=O)N3C)O2)CC1`, the entry is “inactive”; as for `N=C1CCCN1Cc1[nH]c(=O)[nH]c(=O)c1Cl`, “inactive”.
With `O=C(C[C@H]1CC[C@@H]2[C@H](COC[C@H](O)CN2C(=O)c2ccc3c(c2)OCO3)O1)NCCN1CCCCC1` the entry was “inactive”; with `CCCNC(=O)c1cc2c(c(-c3cccc(-c4ccc(F)cc4)c3)n1)[C@H](CCO)N([S@@](=O)C(C)(C)C)C2`, “inactive”.
For the molecule `O=S(=O)(NCC[C@@H]1CC[C@@H](NS(=O)(=O)c2ccccc2Cl)[C@H](CO)O1)c1ccc(Cl)cc1`, the cytotoxicity call is “inactive”.
With `C[C@H](CO)N1C[C@H](C)[C@H](CN(C)Cc2ccccc2)OCCCC[C@H](C)Oc2ccc(NS(=O)(=O)c3ccccc3)cc2C1=O` the entry was “inactive”.
As for `CN(Cc1ccc(/C=C/C(=O)Nc2ccc(-c3ccccc3)cc2N)cc1)CC12CC3CC(CC(C3)C1)C2`, the entry is “active”; as for `CCS(=O)(=O)Nc1ccc2c(c1)C(=O)N(C)[C@@H]1CC[C@@H](CC(=O)N[C@@H]3CCN(Cc4ccccc4)C3)O[C@@H]1CO2`, “inactive”; as for `CCCNC(=O)N1C[C@]2(CN(C2)S(=O)(=O)c2ccc(cc2)OC)c2c(n(c3cc(ccc23)OC)C)[C@@H]1CO`, “inactive”.
Take `C[C@H](CO)N1C[C@H](C)[C@@H](CN(C)C(=O)Nc2cccc3ccccc23)Oc2ccc(NC(=O)CCC(F)(F)F)cc2CC1=O`: the cytotoxicity call is “inactive”.
With `COc1ccc2c3c(n(c2c1)C)[C@H](CO)N(C[C@]13CCN(CC1)C(=O)c1ccccc1F)C(=O)Nc1ccc(cc1)F` the entry was “inactive”; with `NCc1nnc2n1CCCCC2`, “inactive”; with `C[C@H](CO)N1C[C@H](C)[C@@H](CN(C)C(=O)c2ccncc2)Oc2cc(C#Cc3ccncc3)ccc2S1(=O)=O`, “active”.
With `CC(C)N1C[C@H](C)[C@@H](CN(C)Cc2ccc(Cl)cc2)Oc2c(NC(=O)c3ccncc3)cccc2C1=O` the entry was “inactive”; with `O=C(N[C@@H]1CC[C@H](CCNS(=O)(=O)c2ccc(F)cc2)O[C@H]1CO)C1CC1`, “inactive”; with `CC[C@@H](C)CCCCC(=O)N[C@@H](CCN)C(=O)N[C@H](C(=O)N[C@@H](CCN)C(=O)N[C@H]1CCNC(=O)[C@H]([C@@H](C)O)NC(=O)[C@H](CCN)NC(=O)[C@H](CCN)NC(=O)[C@H](CC(C)C)NC(=O)[C@@H](Cc2ccccc2)NC(=O)[C@@H](CCN)NC1=O)[C@@H](C)O`, “inactive”.
With `COc1cc2c(cc1O)CCN[C@]21CS[C@@H]2c3c(OC(C)=O)c(C)c4c(c3[C@H](COC1=O)N1[C@@H]2[C@H]2c3c(cc(C)c(OC)c3O)C[C@@H]([C@@H]1O)N2C)OCO4` the entry was “active”; with `COc1ccc(S(=O)(=O)Nc2ccc3c(c2)C(=O)N([C@@H](C)CO)C[C@@H](C)[C@H](CN(C)C(=O)C2CCCCC2)OCCCC[C@H](C)O3)cc1`, “inactive”.
`Cc1noc(C)c1S(=O)(=O)N(C)C[C@H]1OCCCC[C@@H](C)Oc2ccc(N(C)C)cc2C(=O)N([C@@H](C)CO)C[C@@H]1C`: the cytotoxicity call is “inactive”.
With `COc1ccc(CN(C)C[C@H]2OCCCC[C@H](C)Oc3ccc(NC(=O)c4ccccc4)cc3C(=O)N([C@H](C)CO)C[C@H]2C)cc1` the entry was “inactive”; with `C[C@@H]1CCCCO[C@@H](CN(C)S(=O)(=O)c2ccc(Cl)cc2)[C@H](C)CN([C@@H](C)CO)C(=O)c2cc(NC(=O)Cc3ccccc3)ccc2O1`, “inactive”; with `C[C@@H]1CN([C@@H](C)CO)C(=O)Cc2cc(NC(=O)NC3CCCCC3)ccc2O[C@H]1CN(C)Cc1ccc(Oc2ccccc2)cc1`, “inactive”.
As for `COc1ccc(NC(=O)Nc2ccc3c(c2)CC(=O)N([C@@H](C)CO)C[C@H](C)[C@H](CN(C)C(=O)Nc2ccc(C(F)(F)F)cc2)O3)cc1`, the entry is “active”.
As for `Cc1ccc(S(=O)(=O)Nc2ccc3c(c2)C(=O)N([C@H](C)CO)C[C@H](C)[C@H](CN(C)C(=O)Nc2ccc(C(F)(F)F)cc2)OCCCC[C@H](C)O3)cc1`, the entry is “active”.
Consider `Cc1ccc(S(=O)(=O)N(C)C[C@@H]2Oc3ccc(NC(=O)Cn4cnnn4)cc3C(=O)N([C@H](C)CO)C[C@@H]2C)cc1`, for which the cytotoxicity call was “inactive”.
With `COCCCNC(=O)[C@@]1(Sc2ccc(C)cc2)CC(=O)N(Cc2cc(C(F)(F)F)cc(C(F)(F)F)c2)[C@@H]1c1ccc(CO)cc1I` the entry was “inactive”; with `CN1CCC[C@@H](CC2c3ccccc3Sc3ccccc32)C1`, “active”; with `Cc1ccc(S(=O)(=O)N(C)C[C@@H]2Oc3ccc(NS(=O)(=O)c4c(C)noc4C)cc3C(=O)N([C@H](C)CO)C[C@@H]2C)cc1`, “inactive”.
With `CN1C(=O)c2cc(NC(=O)C3CCC3)ccc2OC[C@H]2O[C@H](CC(=O)NCCc3ccncc3)CC[C@@H]21` the entry was “inactive”.
`CC(C)NC(=O)Nc1ccc2c(c1)C(=O)N([C@H](C)CO)C[C@@H](C)[C@H](CN(C)C(=O)Nc1ccc(C(F)(F)F)cc1)OCCCC[C@H](C)O2`: the cytotoxicity call was “inactive”.
`C[C@H](CO)N1C[C@H](C)[C@@H](CN(C)Cc2ccc(Oc3ccccc3)cc2)Oc2ccc(NC(=O)Nc3cccc4ccccc34)cc2CC1=O`: the cytotoxicity call is “active”.
With `C[C@H]1CN([C@@H](C)CO)C(=O)c2cc(NC(=O)Nc3ccc(C(F)(F)F)cc3)ccc2O[C@@H]1CN(C)Cc1ccc(Cl)c(Cl)c1` the entry was “inactive”; with `CCCOc1c(-c2ccc3ccccc3n2)cnc2ccccc12`, “active”.
As for `COc1cccc(-c2cn(CC[C@@H]3CC[C@@H](NS(=O)(=O)c4ccccc4Cl)[C@H](CO)O3)nn2)c1`, the entry is “inactive”.
With `CC(C)NC(=O)Nc1ccc2c(c1)C(=O)N([C@H](C)CO)C[C@@H](C)[C@H](CN(C)S(=O)(=O)c1cccs1)O2` the entry was “inactive”; with `Cc1noc(C)c1NC(=O)N(C)C[C@@H]1OCCCC[C@H](C)Oc2ccc(NC(=O)CCC(F)(F)F)cc2C(=O)N([C@@H](C)CO)C[C@H]1C`, “inactive”; with `C[C@@H]1CN([C@H](C)CO)C(=O)c2cc(NC(=O)Nc3ccc(F)cc3)ccc2O[C@@H](C)CCCCO[C@H]1CN(C)C(=O)NC1CCCCC1`, “inactive”.
Regarding `C[C@H]1CCCCO[C@H](CN(C)C(=O)Nc2cccc3ccccc23)[C@@H](C)CN([C@@H](C)CO)C(=O)c2cc(NC(=O)CCC(F)(F)F)ccc2O1`, the cytotoxicity call is “active”.
As for `Cc1ccc(S(=O)(=O)Nc2ccc3c(c2)C(=O)N([C@@H](C)CO)C[C@H](C)[C@H](CN(C)C(=O)NC2CCCCC2)OCCCC[C@H](C)O3)cc1`, the entry is “inactive”; as for `Cc1noc(C)c1NC(=O)N(C)C[C@@H]1OCCCC[C@@H](C)Oc2ccc(NS(=O)(=O)c3ccc(F)cc3)cc2C(=O)N([C@H](C)CO)C[C@@H]1C`, “inactive”; as for `O=C(C[C@@H]1CC[C@@H]2[C@H](COC[C@@H](O)CN2C(=O)c2cccnc2)O1)NCc1ccc(-c2ccccc2)cc1`, “inactive”.
As for `C[C@@H]1CCCCO[C@H](CN(C)S(=O)(=O)c2ccc(Cl)cc2)[C@H](C)CN([C@H](C)CO)C(=O)c2cc(NC(=O)CCC(F)(F)F)ccc2O1`, the cytotoxicity call is “active”.
As for `C[C@@H]1CN([C@H](C)CO)C(=O)c2cc(NC(=O)c3ccncc3)ccc2O[C@@H](C)CCCCO[C@H]1CN(C)S(=O)(=O)c1ccc(Cl)cc1`, the entry is “active”.
As for `COc1ccccc1CNC(=O)C[C@@H]1C[C@@H]2c3cc(NC(=O)c4ccc5c(c4)OCO5)ccc3O[C@@H]2[C@H](CO)O1`, the entry is “inactive”; as for `CC(C)CC#Cc1ccc2c(c1)O[C@@H](CN(C)C(=O)c1ccncc1)[C@H](C)CN([C@@H](C)CO)S2(=O)=O`, “inactive”; as for `O=C1N[C@@H](c2ccccc2)COCc2cn(nn2)CC[C@@H](Cc2ccc(C(F)(F)F)cc2)C(=O)N[C@@H](c2ccccc2)COCc2cn(nn2)CC[C@H]1Cc1ccc(C(F)(F)F)cc1`, “inactive”.
With `O=C(O)c1n[nH]c2c1C[C@H]1C[C@@H]21` the entry was “inactive”; with `C[C@H]1CN([C@@H](C)CO)C(=O)c2cc(NC(=O)Nc3ccccc3)ccc2O[C@@H]1CN(C)Cc1ccc(Cl)c(Cl)c1`, “inactive”.
As to `C[C@@H]1CN([C@H](C)CO)C(=O)Cc2cc(NC(=O)Nc3cccc4ccccc34)ccc2O[C@@H]1CN(C)Cc1ccc(C(F)(F)F)cc1`, the cytotoxicity call was “active”.
With `COc1ccc2c3c([nH]c2c1)[C@H](CO)N(C[C@]13CCN(CC1)C(=O)Nc1ccc(cc1)F)C(=O)c1ccc(cc1)F` the entry was “inactive”.
As for `C[C@H]1CCCCO[C@@H](CN(C)Cc2ccncc2)[C@@H](C)CN([C@@H](C)CO)C(=O)c2cc(NC(=O)Cc3ccccc3)ccc2O1`, the entry is “inactive”; as for `C[C@H](CO)N1C[C@H](C)[C@@H](CN(C)Cc2ccccc2)OCCCC[C@H](C)Oc2ccc(NS(=O)(=O)c3ccc(Cl)cc3)cc2C1=O`, “inactive”.
With `C[C@H](CO)N1C[C@H](C)[C@@H](CN(C)S(=O)(=O)c2cn(C)cn2)OCCCC[C@H](C)Oc2ccc(NS(C)(=O)=O)cc2C1=O` the entry was “inactive”.

These data come from the antibiotic and cytotoxicity screens of Wong et al. (2023).
